Cycloheximide cs – counter-screen hit for Shiga toxin inhibitors, cycloheximide; cell reporter, cycloheximide protein synthesis inhibition counterscreen; max response, %; actives 12% (n = 300,000); in the data active means max response mostly above about 13%, no sharp cut-off; inactive means mostly below about 14%; further: read at 38.3 µM for the half of the compounds with a filed dose; 0% is about no effect
Pf growth 96h – P. falciparum growth inhibition at 96 hour, primary screen for plastid delayed-death inhibitors. Potency, µM (titrated, usually from 28.7 µM), inactives show top-dose activity change, negative = inhibition, usual class: inhibitors. P. falciparum luciferase reporter growth, 96 h. actives 6.9% (n = 320,000). AID 504834; further: potency means the concentration at half of the fitted maximal effect; on the % scale 0 is the no-effect control and ±100 the full control effect
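Two parasite generations (96 h, 37 C, 5% CO2) of compound exposure in infected erythrocytes (0.05% parasitemia, 2% hematocrit). Luciferase-reporter P. falciparum; decreased luminescence indicates inhibited growth, aimed at apicoplast-acting delayed death.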
Giardia FBPA inh – inhibitors of Giardia lamblia fructose-1,6-bisphosphate aldolase | AID 2451 | Potency, µM (doses to about 59.6 µM), without a hit: top-dose activity, negative = inhibition, actives largely listed as inhibitors | purified Giardia FBPA | actives 0.71% (n = 290,000); further: potency means the concentration at half of the fitted maximal effect; on the % scale 0 is the no-effect control and ±100 the full control effect; nearly all actives have a fitted effect of over 55% in size
Target sequence (A8B2U2 whole entry, looked up): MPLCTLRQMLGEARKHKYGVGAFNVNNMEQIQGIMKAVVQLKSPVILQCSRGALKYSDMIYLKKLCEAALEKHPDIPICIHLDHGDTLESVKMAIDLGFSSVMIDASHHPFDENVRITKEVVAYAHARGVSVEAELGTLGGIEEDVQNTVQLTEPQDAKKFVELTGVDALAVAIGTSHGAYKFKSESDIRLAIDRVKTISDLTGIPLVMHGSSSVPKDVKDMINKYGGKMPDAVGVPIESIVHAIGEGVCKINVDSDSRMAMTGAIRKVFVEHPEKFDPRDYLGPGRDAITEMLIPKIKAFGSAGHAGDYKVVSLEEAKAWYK
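40 nM FBPA preincubated 10 min at RT with compound (up to 57.5 uM final), then substrate plus GAPDH/TPI/NAD/arsenate coupling and diaphorase/resazurin added. Fluorescence read after 20 min at RT, 525/598 nm.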
Shiga inhibitor – inhibitors of Shiga toxin in Vero cells; actives 9.2% (n = 290,000); inhibition, % at 38.7 µM; Vero cells, Shiga toxin protein synthesis inhibition reporter; in the data active means inhibition mostly above about 28%, no sharp cut-off; inactive means mostly below about 43%; further: 0% is about no effect
NS1 function inh – influenza NS1 inhibition | Potency, µM (titrated, usually from 46.1 µM), for inactives: top-dose activity, positive = more growth | actives 0.4% (n = 270,000) | AID 2326; calls by dose curve; further: potency means the concentration at half of the fitted maximal effect; actives are rising curves; nearly all actives have a fitted effect of over 50% in size
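Compounds were scored for reversing the slow growth caused by influenza A NS1 in S. cerevisiae, measured by optical density at 600 nm. Assay medium contained 2% galactose at pH 6.0; NS1-free yeast of the same strain were the positive control.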
Pf growth 48h – inhibits P. falciparum growth in the first generation, 48 h. P. falciparum luciferase growth in erythrocytes, 48 h. Potency, µM (highest dose often 28.7 µM), for inactives: top-dose activity change, negative = inhibition, actives largely listed as inhibitors. actives 5.9% (n = 310,000); further: potency means the concentration at half of the fitted maximal effect; on the % scale 0 is the no-effect control and ±100 the full control effect
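First compound was added to culture medium, then infected red cells at 0.1% parasitemia and 2% hematocrit (final). After incubation at 37 C under 5% CO2, luciferase detection reagent was dispensed and light output recorded.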
* = called active by the depositor; [ ] = another dose, or the depositor's remark. Rows were chosen to be rich in hits. Some 21% of all compounds tested hit in one or more screens of this group. Unless noted, the call rests on the fitted dose curve; in most records, active means well fitted curve in the direction sought with a large enough effect; inconclusive means small, poorly fitted or top-dose-only effect, or another doubt; inactive means no such curve, though single readings can be large; an effect the other way counts as inactive or inconclusive.

For CCCCCCC1C(C#N)=C(N)OC2=C1C(=O)CC(C)(C)C2 (stereo unspecified) the results were Cycloheximide cs -3, Pf growth 96h -24%, Giardia FBPA inh 1%, Shiga inhibitor -3, NS1 function inh -9% and Pf growth 48h -2%.
CC(=O)Nc1ccc(S(=O)(=O)NCCC(=O)Nc2cc(C)ccn2)cc1 was read as Pf growth 96h 4% and Pf growth 48h 6%.
Screening O=C(N/N=C/c1ccc(Cl)cc1Cl)c1ccc(-n2cnnn2)cc1 returned Pf growth 96h -6% and Pf growth 48h -20%.
`CCn1ccnc1CN(C)Cc1nc(-c2ccccc2)no1` gave Cycloheximide cs 35*, Pf growth 96h inconclusive, Giardia FBPA inh 0%, Shiga inhibitor 55*, NS1 function inh 10% and Pf growth 48h 19%.
`CCOC(=O)C1CCN(C2=NC(=O)/C(=C/c3ccc(Cl)cc3)S2)CC1` gave Cycloheximide cs -7, Pf growth 96h -7%, Giardia FBPA inh -8%, Shiga inhibitor -6, NS1 function inh -1% and Pf growth 48h 1%[0.00184 µM].
Screening O=C(CCCOc1ccc(Br)cc1)Nc1nnc(C2CC2)s1 returned Pf growth 96h -23% and Pf growth 48h inconclusive.
Cc1oc(C(C)(C)C)cc1C(=O)Nc1ccc2c(c1)OCO2 was read as Cycloheximide cs 32*, Pf growth 96h 26%, Giardia FBPA inh 1%, Shiga inhibitor 79*, NS1 function inh -36% and Pf growth 48h 34%.
`CC(=N\O)/C(CN(C)C)=N/O` gave Cycloheximide cs 8, Pf growth 96h 10µM*, Giardia FBPA inh 0%, Shiga inhibitor -5, NS1 function inh inconclusive and Pf growth 48h 20%.
`C[C@@H](NC(=O)c1nc[nH]c1C(=O)NCc1ccc(CNC(=O)OC(C)(C)C)cc1)c1ccccc1` gave Pf growth 96h inconclusive and Pf growth 48h 12µM*.
`CCOC(=O)N/N=C(\C)c1cccs1` gave Cycloheximide cs 35*, Pf growth 96h inconclusive, Giardia FBPA inh 0%, Shiga inhibitor 96* and Pf growth 48h 34%.
Screening CCOC(=O)C1=C(C)N=c2s/c(=C\c3ccc(OC(C)=O)cc3)c(=O)n2C1/C=C/c1ccccc1 (stereo unspecified) returned Cycloheximide cs -2, Pf growth 96h inconclusive, Giardia FBPA inh -5%, Shiga inhibitor 7, NS1 function inh 34% and Pf growth 48h 2%.
`COC(=O)CC1C(C)(C)C2(O)OC34CC2C(=O)[C@@]1(C)C3CC[C@]1(C)C4=CC(=O)OC1c1ccoc1` (stereo partly specified) gave Giardia FBPA inh -3%.
Screening O=C(NCc1cccs1)c1csc2c1CCCCC2 returned Cycloheximide cs 21*, Pf growth 96h inconclusive, Giardia FBPA inh 3%, Shiga inhibitor 19, NS1 function inh inconclusive and Pf growth 48h 35%.
CCOC(=O)/C(C#N)=C/Nc1ccccc1NS(=O)(=O)c1ccc2c(c1)OCCO2 was read as Pf growth 96h 12µM* and Pf growth 48h 9.3µM*.
For Cc1c(C(=O)N2CCCCCC2)c(S(=O)(=O)Nc2ccc(F)cc2)c(C)n1C the results were Cycloheximide cs -1, Pf growth 96h inconclusive, Giardia FBPA inh 3%, Shiga inhibitor -3, NS1 function inh -3% and Pf growth 48h 0%.
For O=C(c1ccc2ccccc2c1)N1CCN(c2ccc([N+](=O)[O-])c(N3CCOCC3)c2)CC1 the results were Cycloheximide cs 26*, Pf growth 96h 8.3µM*, Giardia FBPA inh -3%, Shiga inhibitor 41, NS1 function inh 4% and Pf growth 48h 7.4µM*.
Screening Cc1ccnc(NC(=O)c2ccccc2NC(=O)c2ccccc2)c1 returned Cycloheximide cs 2, Pf growth 96h inconclusive, Giardia FBPA inh 7%, Shiga inhibitor -3 and NS1 function inh -4%.
Screening Cc1ccc(-c2nc3ccc(C(=O)O)cc3nc2-c2ccc(C)cc2)cc1 returned Cycloheximide cs 2, Pf growth 96h 169%, Shiga inhibitor -6, NS1 function inh 27% and Pf growth 48h -5%.
`CCOC(=O)C1=C(COC(=O)/C=C/c2cccc(OC)c2OC)NC(=O)NC1C` (stereo unspecified) gave Cycloheximide cs 40*, Pf growth 96h -1%, Giardia FBPA inh 7%, Shiga inhibitor 53*, NS1 function inh 10% and Pf growth 48h -14%.
Screening CCS(=O)(=O)N1CCN=C1SCc1ccc(F)cc1 returned Cycloheximide cs -1, Pf growth 96h -1%, Shiga inhibitor 8, NS1 function inh -2% and Pf growth 48h -6%.
For Cc1ccc(CN2CCN(C(=O)C3CCC3)CC2)cc1 the results were Cycloheximide cs -2, Pf growth 96h inconclusive, Giardia FBPA inh 0%, Shiga inhibitor 15, NS1 function inh 5% and Pf growth 48h inconclusive.
COCCNC(=O)c1n[nH]c2ccccc12 was read as Cycloheximide cs 31*, Pf growth 96h 88%, Giardia FBPA inh 2%, Shiga inhibitor 57 and Pf growth 48h 75%.
For CC(C)N=C1NN=C(c2ccc(Cl)c(Cl)c2)CS1 the results were Cycloheximide cs 38*, Pf growth 96h -47%, Giardia FBPA inh 2%, Shiga inhibitor 102* and Pf growth 48h -64%.
For Cc1cc(C(F)(F)F)n(-c2nc(C(=O)NN)cs2)n1 the results were Cycloheximide cs 10, Pf growth 96h 7.4µM*, Giardia FBPA inh 3%, Shiga inhibitor 19 and Pf growth 48h 20%.
`O=C(CCNc1cccc(Cl)c1)c1cccs1` gave Cycloheximide cs 33*, Pf growth 96h 44%, Giardia FBPA inh 3%, Shiga inhibitor 57*, NS1 function inh -51% and Pf growth 48h -5%.
Screening Cc1ccc(OCC(=O)Nc2sc3c(c2C#N)CC(C)(C)NC3(C)C)cc1 returned Cycloheximide cs -2, Pf growth 96h 290%, Giardia FBPA inh 1%, Shiga inhibitor -1, NS1 function inh -1% and Pf growth 48h 9%.
`COC(=O)Cn1cnc2c(nnn2-c2ccc(OC)cc2)c1=O` gave Cycloheximide cs 1, Pf growth 96h inconclusive, Giardia FBPA inh 10%, Shiga inhibitor 14, NS1 function inh -2% and Pf growth 48h 29%.
`Cc1ccc(S(=O)(=O)N2[C@@H](c3ccccc3F)C(C(=O)O)=CC[C@H]2c2ccc(Cl)c(Cl)c2)cc1` gave Pf growth 96h 12µM* and Pf growth 48h inconclusive.
Cc1cc(C)c(Nc2ncnc(N)n2)c(C)c1 was read as Cycloheximide cs -1, Pf growth 96h 11%, Giardia FBPA inh 3%, Shiga inhibitor -7, NS1 function inh 2% and Pf growth 48h inconclusive.

Screening results as filed in PubChem.
